Test systems include BT-549 breast; MDA-MB-435 melanoma; SW-620 colon; MCF7 breast; HCT-116 colon; HCC-2998 colon; KM12 colon.
Common to all, as to test: NCI-60 one-dose screen, 48 h (100 = growth as untreated, 0 = no growth, -100 = all killed)
What all share (details): 10 µM unless noted

About 83,000 compounds went through this panel and 20% of them were active in at least one assay; those are over-represented in the sample as a whole.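 Plates (96-well) were seeded with cells, treated with compound at one concentration, and incubated for 48 hours before percent growth was determined.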 Unmarked numbers belong to inactive results. Calls of active or inactive are those of the source. Rule for the calls: active = growth percent below 10; inactive = the rest.

Take `Cc1ccc(C(C)C)c(OCc2ccc(C(=O)N/N=C/c3cccc(O)c3O)cc2)c1`: the growth in the assay with BT-549 breast was 36.2%; in the assay with MDA-MB-435 melanoma, 55.9%; in the assay on SW-620 colon it was 47.8%; in the assay with MCF7 breast, 15.1%; in the assay with HCT-116 colon, 20.4%; in the assay with HCC-2998 colon, 45.7%. Moreover, the growth in the assay with KM12 colon is 36.1%.

With `CCS(=O)(=O)OCCO[C@H]1Cc2cc3ccc(=O)oc3cc2OC1(C)C`, the growth in the assay on BT-549 breast is 100%; in the assay on SW-620 colon, 97%; in the assay on MCF7 breast, 95.1%; with HCT-116 colon, 106%; in the assay on HCC-2998 colon, 109%; in the assay with KM12 colon, 104%.

Consider `COC(c1ccccc1)C(Br)C(=O)c1ccccc1` (centres undefined), for which the growth with BT-549 breast was 92.4%; with MDA-MB-435 melanoma, 96.3%; with SW-620 colon, 125%; in the assay with MCF7 breast, 98.5%; in the assay on HCT-116 colon, 87.7%; with KM12 colon, 114%.

On to `Nc1nc2cc(O)ccc2n2cc3c(F)cccc3c12`, for which the growth is -8.3% (active) in the assay with MDA-MB-435 melanoma; 17.5% with SW-620 colon; -7.71% (active) in the assay on MCF7 breast; 15.1% with HCT-116 colon; 58.5% in the assay on HCC-2998 colon; 35.3% in the assay on KM12 colon.

As for `C=C1CCC2C3(C)COC(c4ccccc4)OC3CCC2(C)C1C/C=C1/C(=O)OCC1O` (centres undefined), the growth was 56.5% in the assay with BT-549 breast, 72.8% in the assay on MDA-MB-435 melanoma, 38.6% in the assay on HCT-116 colon and 94.1% in the assay with HCC-2998 colon.

Consider `O=C(Nc1cccc(Cn2c(=O)[nH]c3ccc(Oc4ncccn4)cc3c2=O)c1)c1cccc(F)c1`, for which the growth was 71.4% with BT-549 breast; 51% with MDA-MB-435 melanoma; 95.3% with SW-620 colon; 57.9% in the assay on MCF7 breast; 70.8% in the assay on HCT-116 colon; 92.5% in the assay with HCC-2998 colon. In the assay on KM12 colon, the growth was 66.6%.

In the case of `C/C(CCC(=O)O)=N/Nc1ccc([N+](=O)[O-])cc1`, the growth with BT-549 breast was 89.1%; in the assay with MDA-MB-435 melanoma it was 38.6%; with SW-620 colon, 72.6%; in the assay with MCF7 breast it was 65.2%; with HCT-116 colon, 56.8%; with HCC-2998 colon, 59.9%. The growth with KM12 colon is 27.1%.

`Cc1ccc(C(=O)Nc2ccc(CN3CCN(C)CC3)c(C(F)(F)F)c2)cc1C#Cc1cncc2ncccc12`: the growth is -82.3% (active) in the assay on BT-549 breast; -93.3% (active) with MDA-MB-435 melanoma; -66.6% (active) in the assay on SW-620 colon; -65.4% (active) in the assay on MCF7 breast; -84.7% (active) with HCT-116 colon; 34.8% in the assay with HCC-2998 colon. Moreover, the growth with KM12 colon is -81.6% (active).

Regarding `Cc1ccc(C(=O)Nc2ccc(CN3CCN(C)CC3)c(C(F)(F)F)c2)cc1C#Cc1cnc(N)c2ccc(C#N)cc12`, the growth in the assay with BT-549 breast was 53.1%; with MDA-MB-435 melanoma it was 10.8%; in the assay on SW-620 colon it was 46.2%; in the assay with MCF7 breast, 74.2%; in the assay on HCT-116 colon, 13.9%; with HCC-2998 colon it was 93%. In addition, the growth in the assay on KM12 colon is 18.4%.

Turning to `NC(=O)c1c(Nc2ccccc2)nn2cc(-c3nc4ccccc4s3)c(N)nc12`, the growth in the assay with BT-549 breast was 102%; in the assay with MDA-MB-435 melanoma, 102%; in the assay with SW-620 colon it was 105%; in the assay with MCF7 breast, 81.4%; with HCT-116 colon it was 99.1%; in the assay on HCC-2998 colon, 97.3%. For the same compound, the growth in the assay on KM12 colon is 99.5%.

As for `COc1cccc(-c2cc(-c3cc4ccccc4oc3=O)nc(N)n2)c1`, the growth in the assay with MDA-MB-435 melanoma was 119%; in the assay with SW-620 colon, 103%; with MCF7 breast, 70%; in the assay on HCT-116 colon, 95.1%; in the assay on KM12 colon, 95.4%.
